Compound activity from PubChem BioAssay.
D1 antag – human D1 dopamine receptor antagonism; P21728; HEK293 TREx D1 cells, calcium flux, dopamine EC80; active compounds read low; activity change, negative = inhibition, % at 10 µM; 360,000 compounds, 3.2% hits; in the data active means activity change below about -30%; further: on the % scale 0 is the no-effect control and ±100 the full control effect
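Kinetic fluorescence of a calcium dye serves as the read-out. D1-expressing Hek293 Trex cells, induced overnight at 30 C, are exposed to compound for 180 s before an EC80 dopamine addition, then read 180 s further.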
TRHR PAM – allosterically enhances the human TRH receptor. enhancement, % at 2 µM. TRHR cells, fluo-8 calcium fluorescence, EC20 TRH enhancement. AID 493056. 360,000 compounds, 0.66% hits; in the data active means enhancement above about 30%; further: 0% is about no effect
Target sequence (P34981 whole entry, looked up): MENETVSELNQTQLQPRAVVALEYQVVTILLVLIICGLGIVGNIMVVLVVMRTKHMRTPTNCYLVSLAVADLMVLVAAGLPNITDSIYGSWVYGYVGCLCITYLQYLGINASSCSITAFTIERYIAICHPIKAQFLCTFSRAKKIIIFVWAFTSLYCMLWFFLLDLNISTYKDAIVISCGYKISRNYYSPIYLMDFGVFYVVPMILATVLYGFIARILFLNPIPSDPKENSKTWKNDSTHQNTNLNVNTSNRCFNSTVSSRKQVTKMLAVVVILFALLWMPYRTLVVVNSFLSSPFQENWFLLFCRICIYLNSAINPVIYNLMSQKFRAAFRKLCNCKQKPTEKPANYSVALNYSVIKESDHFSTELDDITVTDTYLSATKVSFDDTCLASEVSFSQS
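TRHR-expressing cells loaded with fluo-8 calcium dye were read kinetically (ex 480/em 530) during compound addition, then stimulated with an EC20 of TRH (10 nM final). Enhancement of the Gq-mediated intracellular calcium response was scored.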
Epigenetic derep – epigenetic control regulation, reporter derepression; murine LDR cells, GFP reporter derepression, 30 h; Potency, µM (doses to about 53.9 µM), for the others: at the top dose GFP activation, hits mostly activators; 280,000 compounds, 0.2% hits; AID 1865; active means well fitted activation curve with a large enough effect; inconclusive means small, poorly fitted or top-dose-only effect; further: potency means the concentration at half of the fitted maximal effect; % of control where 0% means no effect; nearly all actives have a fitted effect of over 60% in size
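Reporter derepression read as number of fluorescent GFP-positive objects, 20-120 um in size, counted by laser-scanning cytometer. Mouse LDR line with an epigenetically silenced CMV-GFP locus; compound incubation 30 h, 37 C.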
D1 PAM – enhances dopamine response at the human D1 receptor. AID 504651. 360,000 compounds, 0.036% hits. HEK293 TREx D1 cells, calcium flux, dopamine EC20 potentiation. P21728. potentiation, % at 10 µM; in the data active means potentiation above about 30%; further: 0% is about no effect
D1 ag – agonists of human D1 dopamine receptor; P21728; HEK293 T-REx D1 cells, calcium flux, agonist mode; activation, % at 2 µM; 360,000 compounds, 1% hits; AID 504660; further: 0% is about no effect
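Agonism was scored from calcium flux recorded over 180 s (1 read/s) after pintool compound addition, following a 10-cycle baseline. Cells were inducible force-coupled HEK293 TREx D1, plated overnight at 30 C and loaded with no-wash calcium dye.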
TRHR ag – TRH receptor (human) agonism | TRHR cells, calcium flux fluo-8, FDSS agonist mode | AID 493084 | activation, % at 2 µM | P34981 | 360,000 compounds, 0.18% hits; further: 0% is about no effect
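Steps: seed TRHR cells overnight; add fluo-8 no-wash Ca dye, RT 30 min–1.5 h; record 10 s baseline; pin-transfer compounds; monitor fluorescence 1 cycle/s for the agonist window. Calcium increases flag candidate agonists.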
An asterisk follows results filed as active; ? = inconclusive; / = no result given; ! = a repeat was not active; [ ] = remark or other dose. A selection: hits, their analogues and other compounds. The true share with any hit is near 4.6%. Unless noted, no stated cut-off is given here; in the data, active means activation above about 30%; inactive means the rest.

SMILES | D1 antag | TRHR PAM | Epigenetic derep | D1 PAM | D1 ag | TRHR ag
Cc1ccc(C2c3[nH]c4ccccc4c3CCN2C(=O)CCc2ccccc2)cc1 (centres undefined) | 0 | 8 | -1% | -2 | 0 | 1
Cc1ccc(-c2cc(C(=O)Nc3cc(C)ccc3C)[nH]n2)c(O)c1 | -37* | 7 | -1% | -9 | -1 | 1
Cc1cccc2c1-c1sc(C(=O)NCc3ccc(Cl)cc3)cc1CO2 | -4 | -3 | 2% | -7 | 4 | 0
O=C(CSC(=S)N1CCCC1)Nc1ncc(Cl)cc1Cl | -4 | 31* | / | -7 | 7 | 0
COc1ccc(OC)c(NC(=O)COc2coc(CN3CCc4ccccc43)cc2=O)c1 | -36* | 4 | / | -10 | 7 | -1
O=C(c1ccc([N+](=O)[O-])cc1)N1CCSC1c1cccc(Cl)c1 (centres undefined) | -35* | -1 | 1% | -12 | 3 | 1
C[C@@H](NC(=O)c1nc[nH]c1C(=O)NC1CCN(C(=O)OC(C)(C)C)CC1)c1ccccc1 | -67* | 0 | / | 2 | 0 | 0
CCOC(=O)C1=C(CN(CC)Cc2ccccc2)NC(=O)NC1c1ccc(OC(C)C)cc1 (centres undefined) | -45* | 5 | -2% | -3 | 6 | 3
Cc1cccc(-n2c(O)c(/C=N/NC(=O)c3ccccc3Cl)c3ccccc3c2=O)n1 | 1 | 15 | 0% | -3 | 8 | 5
CCOc1ccc(NC(=O)Cn2c(=O)n(CCc3ccccc3)c(=O)c3c4c(sc32)CN(C(C)=O)CC4)cc1 | -1 | 8 | ? | -7 | 4 | 2
CCOC(=O)N/N=C1/C[C@@H](O)[C@@H](O)[C@@H]2[C@@H]3C(=O)N(Cc4ccc5c(c4)OCO5)C(=O)[C@H]3CC[C@H]12 | / | / | 1%[10.1 µM] | / | / | /
CC1CCN(CCCNC(=O)c2cc(Sc3ccc(F)cc3)nc3ccccc23)CC1 | -10 | -5 | 0% | -1 | 44* | 4
Cc1ccc(-n2c(C)cc(/C=C3\SC(=O)NC3=O)c2C)cc1 | -36* | -2 | / | -6 | 10 | -1
CSc1ccc(-c2nnc(NC(=O)c3ccc4c(c3)OCCO4)o2)cc1 | -8 | 4 | -2% | -2 | 3 | 0
CCc1ccc(CNC(=O)Cn2nc(C)c3c(C)n(-c4ccc(C)cc4)nc3c2=O)cc1 | -4 | -15 | 0% | -2 | 2 | -1
C/C=C/c1ccc(OCC(=O)Nc2ccc(C(N)=O)cc2)c(OC)c1 | -53* | -1 | 0% | -7 | 1 | -1
N#C/C(=C\c1ccc(N2CCOCC2)c([N+](=O)[O-])c1)c1nc2ccccc2[nH]1 | -26 | -5 | -3% | -7 | 1 | 0
CCc1ccc(-c2cc(C)no2)cc1S(=O)(=O)NCc1ccc(OC)c(OC)c1 | -9 | 14 | / | 7 | 2 | 1
CC1CN(c2ccc([N+](=O)[O-])nc2)CC(C)O1 (centres undefined) | -35* | 0 | -4% | -4 | 1 | 0
COc1ccc(NS(=O)(=O)c2ccc3[nH]c4c(c3c2)CCCCC4)cc1 | -4 | -2 | 0% | 5 | 6 | -1
CN1CCN(c2ccc(C(F)(F)F)cc2NC(=O)Nc2ccccc2)CC1 | -7 | -3 | / | -6 | 73* | 0
COC1=CC(=Cc2c(N)n3nc(CC(=O)N4CCCCC4)sc3nc2=O)C=C(OC)C1=O | 9 | 22 | / | 1 | 62* | 138*
COc1ccc(Cl)cc1NC(=O)CSc1nc2c(oc3ccccc32)c(=O)n1Cc1ccco1 | -15 | 2 | 0% | 0 | 1 | 0
CCCCOc1ccc(C2C(=O)N(C3CCCCC3)CC(=O)N2C2CCCCC2)cc1 (centres undefined) | 11 | -3 | 1% | -1 | -4 | 0
Cc1cc(C(=O)N/N=C/c2cccc(OC(=O)c3cccc(Br)c3)c2)n[nH]1 | 8 | -4 | / | 0 | 2 | 0
SMILES | D1 antag | TRHR PAM | Epigenetic derep | D1 PAM | D1 ag | TRHR ag
CCOc1ccc(-c2cc(NC(=O)Nc3ccc(Cl)cc3)c(C(=O)OC)s2)cc1 | -22 | 9 | 4% | -2 | 3 | 0
Cc1ccc(CNc2c(C)c(C)nc3nncn23)cc1 | -45* | 7 | -1% | 2 | 6 | 1
N=c1c2c(-c3ccccc3)c(-c3ccccc3)n(Cc3ccco3)c2ncn1CCO | 27 | -4 | 0% | -4 | 2 | 0
c1ccc(-c2nc(N3CCOCC3)c3ccccc3n2)nc1 | -34* | -1 | 1% | -6 | 1 | 0
COc1ccc(-c2[nH]c(-c3ccc(Cl)cc3)nc2SCC(=O)Nc2nccs2)cc1 | -32* | -8 | 1% | -5 | 0 | 0
CCn1c(Cc2ccccc2)nnc1SCC(=O)NC1CC1 | -32* | 9 | -2% | 1 | 0 | 0
CCN(CC)CCCNC(=O)c1nn(C)c2c1CSc1ccccc1-2 | -2 | -4 | -3% | 0 | 1 | 0
O=C(Nc1nnc(C2=COCCO2)o1)c1ccc(Br)cc1 | -34* | -3 | / | -6 | 0 | 0
CC(=O)c1ccc(N2CCN(C(=O)C3CCN(C(=O)Nc4ccccc4)CC3)CC2)cc1 | -5 | 3 | / | -1 | 0 | 0
Cc1ccc(Cl)c(OCCCCN(C)Cc2ccccc2)c1 | -29 | 4 | 0% | -12 | 3 | 0
COc1ccc(OC)c(C(c2nnnn2Cc2ccccc2)N2CCC(C(N)=O)CC2)c1 (centres undefined) | -45* | 2 | -2% | -5 | 2 | -1
COc1cc(Cl)c(C)cc1NC(=O)CNC(=O)Cn1ccc2ccccc2c1=O | -4 | 1 | 2% | 0 | 1 | 0
Cc1ccc(NC(=S)N2CCC(N(C)CC3CCCO3)CC2)cc1C (centres undefined) | -18 | 31* | 0% | -8 | -3 | 0
CC(C)c1c(C(=O)N/N=C/c2ccoc2)nnn1-c1nonc1N | 5 | 9 | / | 6 | 16 | 0
CC(C)(C)c1ccc(C(=O)N2CC(=O)Nc3ccc(F)cc3C2c2ccc(F)cc2)cc1 (centres undefined) | 8 | -1 | 6% | 3 | 8 | 3
COc1cc(/C=N/NC(=O)c2ccc(CSc3nc4ccccc4[nH]3)cc2)cc(OC)c1OC | -33* | 4 | 1% | -10 | 11 | -1
CC(Sc1nnnn1C1CC1)C(=O)N1CC(=O)Nc2ccccc21 (centres undefined) | -32* | -7 | / | -3 | 1 | -1
